# Measured values published in PubChem BioAssay (EPA / NIEHS).
# The source made the active and inactive calls. How the source made its calls: active means hit-call score of the fitted dose curve at least 0.9, where 1 is the maximum; inactive means score below 0.9.
# Assays:
# [1] = APR_HepG2_CellCycleArrest_24hr: Apredica 24-hour HepG2 Assay for Cell Cycle Arrest (AID 2282905); conditions: imaging, actives raise or lower the signal;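 further: cell cycle arrest scored as ratio of 2N to 4N nuclear DNA content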
# Procedure, shortened: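 HepG2 cells were exposed to compounds at 0.39–200 uM (ten concentrations, duplicate) in 0.5% v/v DMSO for 24 hr. After formaldehyde fixation and Triton permeabilization, Hoechst 33342-stained nuclei were imaged at 20x; DNA content was quantified, with bidirectional fitting against DMSO.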
# [2] = APR_HepG2_StressKinase_1hr: Apredica 1-hour HepG2 Assay for Stress Kinase (AID 2282906); conditions: HepG2 stress kinase (phospho-c-Jun) imaging, actives raise or lower the signal
# Procedure, shortened: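 HepG2 cells dosed 0.39-200 uM (0.5% DMSO) for 1 h, then formaldehyde-fixed. Stress kinase read by phospho-c-Jun immunofluorescence using high-content imaging; bidirectional fit vs DMSO.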
# [3] = APR_HepG2_NuclearSize_24hr: Apredica 24-hour HepG2 Assay for Nuclear Size (AID 2282907); conditions: high-content imaging, actives raise or lower the signal
# Procedure, shortened: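 HepG2 human liver cells were exposed for 24 hr to compounds at 0.39–200 uM (ten concentrations, duplicate) in 0.5% v/v DMSO. They were then formaldehyde-fixed, Triton-permeabilized and Hoechst 33342-stained, and nuclear diameter was imaged at 20x. Bidirectional fits were made against DMSO.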
# [4] = APR_HepG2_CellLoss_24hr: Apredica 24-hour HepG2 Assay for Cell Loss (AID 2282908); conditions: high-content imaging;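 on AC50: fit in both directions so a hit may be cell loss or gain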
# Procedure, shortened: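 Compounds were tested at 0.39–200 uM in duplicate with 0.5% v/v DMSO final. Cells were then fixed in 3.7% formaldehyde, Hoechst 33342 nuclei were imaged at 20x by HCS, and cell number was fitted bidirectionally against DMSO.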
# [5] = APR_HepG2_MicrotubuleCSK_24hr: Apredica 24-hour HepG2 Assay for Microtubule CSK Stabilty (AID 2282909); conditions: HepG2 microtubule cytoskeleton imaging, actives raise or lower the signal
# Procedure, shortened: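 HepG2 cells exposed 24 h to compounds at 0.39–200 uM (duplicate, 0.5% v/v DMSO final), then fixed, permeabilized and immunostained for alpha-tubulin with Hoechst 33342. Cytoskeleton imaged at 20x; bidirectional fit versus DMSO baseline.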
# [6] = APR_HepG2_MitoMembPot_24hr: Apredica 24-hour HepG2 Assay for Mitochondrial Membrane Potential (AID 2282911); conditions: imaging, actives raise or lower the signal
# Procedure, shortened: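 Mitochondrial dye uptake (MitoTracker Red CMXRos, 250 nM, 30 min pre-fixation) in HepG2 after 24 hr compound exposure, 0.39–200 uM; ArrayScan images at 20x, activity fitted in both directions relative to DMSO.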
# [7] = APR_HepG2_MitoMass_24hr: Apredica 24-hour HepG2 Assay for Mitochondrial Mass (AID 2282912); conditions: high-content imaging, actives raise or lower the signal
# Procedure, shortened: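 Human HepG2 liver cells were exposed for 24 hr to compounds at 0.39–200 uM (duplicates, 0.5% v/v DMSO final). They were stained live with 250 nM MitoTracker Red CMXRos for 30 min, fixed in 3.7% formaldehyde, and imaged by HCS fluorescence; signals were fitted bidirectionally against DMSO.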
# [8] = APR_HepG2_p53Act_24hr: Apredica 24-hour HepG2 Assay for p53 Activation (AID 2282913); conditions: high-content imaging, actives raise or lower the signal;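 further: p53 protein immunofluorescence averaged per cell in HepG2 with Hoechst nuclei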
# Procedure, shortened: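 Following 24 hr dosing of HepG2 at 0.39–200 uM, the cells undergo formaldehyde fixation, Triton permeabilization and multiplexed antibody labeling that includes p53 (Cy5). Signal from the imaging is referenced to DMSO solvent controls.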
# [9] = APR_HepG2_CellCycleArrest_72hr: Apredica 72-hour HepG2 Assay for Cell Cycle Arrest (AID 2282914); conditions: high-content imaging, actives raise or lower the signal
# Procedure, shortened: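 Using multiplexed high-content imaging, HepG2 nuclei stained with Hoechst 33342 (2 ug/mL) were analysed for DNA content after fixation and permeabilization. Treatment lasted 72 hr across 0.39–200 uM in duplicate with final DMSO 0.5% v/v; DMSO served as negative control.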
# [10] = APR_HepG2_CellLoss_72hr: Apredica 72-hour HepG2 Assay for Cell Loss (AID 2282915); conditions: high-content imaging
# Procedure, shortened: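 HepG2 cells exposed 72 h to compound at 0.39–200 uM (10 concentrations, duplicate) in 0.5% DMSO. Fixed with 3.7% formaldehyde and Hoechst 33342-stained. Imaged at 20x; nuclear count gives cell number, fitted bidirectionally versus DMSO.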
# [11] = APR_HepG2_P-H2AX_72hr: Apredica 72-hour HepG2 Assay for H2AX Phosphorylation (AID 2282916); conditions: imaging, actives raise or lower the signal;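 further: phospho-histone H2A.x immunostain intensity per cell marking DNA damage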
# Procedure, shortened: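 HepG2 human liver cells were exposed for 72 hr to compounds at 0.39–200 uM (10 concentrations, duplicate per plate) in 0.5% v/v DMSO. Fixed, permeabilized cells were immunolabeled for phospho-histone H2A.x with Hoechst 33342 and imaged by HCS fluorescence; bidirectional fit versus DMSO.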
# [12] = APR_HepG2_MitoMembPot_72hr: Apredica 72-hour HepG2 Assay for Mitochondrial Membrane Potential (AID 2282917); conditions: imaging, actives raise or lower the signal
# Procedure, shortened: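 HepG2 cells dosed 72 hr with compound at 0.39–200 uM in duplicate, 0.5% v/v DMSO final. Mitochondria stained with 250 nM MitoTracker Red CMXRos for 30 min before formaldehyde fixation, imaged by high-content fluorescence; bidirectional fit versus DMSO.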
# [13] = APR_HepG2_MitoticArrest_72hr: Apredica 72-hour HepG2 Assay for Mitotic Arrest (AID 2282918); conditions: high-content imaging, actives raise or lower the signal
# Procedure, shortened: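 Using high-content imaging of fixed HepG2 cells, phospho-histone H3 signal was measured following a 72 hr incubation with ten-point compound dilutions up to 200 uM. DMSO served as the negative control and baseline for bidirectional curve fitting.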
# [14] = APR_HepG2_MicrotubuleCSK_72hr: Apredica 72-hour HepG2 Assay for Microtubule CSK Stabilty (AID 2282919); conditions: HepG2 microtubule cytoskeleton, high-content imaging, actives raise or lower the signal
# Procedure, shortened: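 HepG2 cells were exposed 72 hr to compound at 0.39–200 uM in duplicate (0.5% DMSO final), then fixed and permeabilized. Alpha-tubulin immunofluorescence was imaged by high-content microscopy, with bidirectional fitting against DMSO and taxol as positive control.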
# [15] = APR_HepG2_P-H2AX_24hr: Apredica 24-hour HepG2 Assay for H2AX Phosphorylation (AID 2282920); conditions: high-content imaging, actives raise or lower the signal
# Procedure, shortened: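 Human HepG2 liver cells, treated 24 hr with test chemicals (0.39–200 uM, final DMSO 0.5% v/v), are fixed and co-stained for phospho-H2A.x and c-Jun with Hoechst. Imaged intensity is fitted in both directions against DMSO controls.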
# [16] = APR_HepG2_StressKinase_72hr: Apredica 72-hour HepG2 Assay for Stress Kinase (AID 2282921); conditions: HepG2 stress kinase (phospho-c-Jun) imaging, actives raise or lower the signal
# Procedure, shortened: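 Cells were exposed for 72 h to ten concentrations (0.39–200 uM, duplicate) at 0.5% v/v DMSO final, then fixed with 3.7% formaldehyde, permeabilized and immunostained for phospho-c-Jun (Cy3 secondary) with Hoechst nuclear counterstain.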
# [17] = APR_HepG2_StressKinase_24hr: Apredica 24-hour HepG2 Assay for Stress Kinase (AID 2282922); conditions: HepG2 stress kinase (phospho-c-Jun) imaging, actives raise or lower the signal
# Procedure, shortened: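 HepG2 cells exposed 24 h to 0.39–200 uM compound in duplicate (0.5% v/v DMSO final). Cells fixed in 3.7% formaldehyde, permeabilized and immunostained for phospho-c-Jun; read by high-content fluorescence imaging, fitted bidirectionally against DMSO.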
# [18] = APR_HepG2_p53Act_72hr: Apredica 72-hour HepG2 Assay for p53 Activation (AID 2282923); conditions: high-content imaging, actives raise or lower the signal;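 further: average cellular p53 protein immunofluorescence intensity in HepG2 cells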
# Procedure, shortened: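 Cells were dosed for 72 hr with compounds at 0.39–200 uM in duplicate (final DMSO 0.5% v/v), then fixed in 3.7% formaldehyde, permeabilized with Triton X-100 and immunostained for p53 (Cy5) with Hoechst 33342 nuclear counterstain.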
# [19] = APR_HepG2_MitoMass_72hr: Apredica 72-hour HepG2 Assay for Mitochondrial Mass (AID 2282924); conditions: high-content imaging, actives raise or lower the signal;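 further: MitoTracker Red CMXRos stain intensity per cell imaged as mitochondrial mass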
# Procedure, shortened: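 HepG2 cells dosed 72 hr at 0.39–200 uM (0.5% DMSO), in duplicate. MitoTracker Red CMXRos 250 nM loaded 30 min before formaldehyde fixation; high-content fluorescence imaging, bidirectional fit versus DMSO.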
structure (smiles),measurement,setting,value
CN1CSC(=S)N(C)C1,outcome,[1],inactive
same,AC50,[2],40.9 µM (active)
same,outcome,[3],inactive
same,AC50,[4],16.8 µM (active)
same,outcome,[5],inactive
same,outcome,[6],inactive
same,outcome,[7],inactive
same,outcome,[8],inactive
same,AC50,[9],6.04 µM (active)
same,AC50,[10],21.9 µM (active)
same,AC50,[11],4.12 µM (active)
same,outcome,[12],inactive
same,outcome,[13],inactive
same,AC50,[14],66.4 µM (active)
same,AC50,[15],21.8 µM (active)
same,outcome,[16],inactive
same,AC50,[17],26.3 µM (active)
same,outcome,[18],inactive
same,AC50,[19],57.2 µM (active)
CCC(C)Nc1c([N+](=O)[O-])cc(C(C)(C)C)cc1[N+](=O)[O-] (configuration not stated),AC50,[1],89 µM (active)
same,outcome,[2],inactive
same,outcome,[3],inactive
same,AC50,[4],45.8 µM (active)
same,AC50,[5],27.4 µM (active)
same,AC50,[6],100 µM (active)
same,outcome,[7],inactive
same,AC50,[9],83.7 µM (active)
same,AC50,[10],64.9 µM (active)
same,outcome,[11],inactive
same,outcome,[12],inactive
same,outcome,[13],inactive
same,AC50,[14],57.8 µM (active)
same,outcome,[15],inactive
same,outcome,[16],inactive
same,outcome,[17],inactive
same,outcome,[19],inactive
CCC(C)(C)C(=O)OC1=C(c2ccc(Cl)cc2Cl)C(=O)OC12CCCCC2,AC50,[1],60.2 µM (active)
same,outcome,[2],inactive
same,outcome,[3],inactive
same,AC50,[4],137 µM (active)
same,AC50,[5],100 µM (active)
same,outcome,[6],inactive
same,outcome,[7],inactive
same,outcome,[8],inactive
same,outcome,[9],inactive
same,AC50,[10],133 µM (active)
same,outcome,[11],inactive
same,outcome,[12],inactive
same,outcome,[13],inactive
same,outcome,[14],inactive
same,outcome,[15],inactive
same,outcome,[16],inactive
same,outcome,[17],inactive
same,outcome,[18],inactive
same,outcome,[19],inactive
CCCN(CCC)c1c([N+](=O)[O-])cc(C(F)(F)F)cc1[N+](=O)[O-],outcome,[1],inactive
same,outcome,[2],inactive
same,outcome,[3],inactive
same,outcome,[4],inactive
same,outcome,[5],inactive
same,AC50,[6],118 µM (active)
same,outcome,[7],inactive
same,outcome,[9],inactive
same,AC50,[10],109 µM (active)
same,outcome,[11],inactive
same,outcome,[12],inactive
same,outcome,[13],inactive
same,outcome,[14],inactive
same,outcome,[15],inactive
same,outcome,[16],inactive
same,outcome,[17],inactive
same,outcome,[19],inactive
